According to PubChem BioAssay (Tox21):
Inconclusive results are not listed. The source made the active and inactive calls. Calls follow the shape of the dose curve; as a rule, active = well fitted curve in the direction sought with a large enough effect in the repeat runs; inconclusive = weak or mixed curves; inactive = no such curve, though single readings can be large; an effect the other way counts as inactive or inconclusive.

What was measured:
[1] = A CellTox Green Cytotoxicity Assay to monitor cytotoxicity in HEK293 cells - 40 hour (AID 1224871); also: nearly all actives have a fitted effect of over 45% in size; also: potency is read from the fitted curve at half-maximal effect
Summary of the method: (§1)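 HEK293 cells premixed with CellTox Green dye were seeded at 600 cells/well and left 5 h at 37 C/5% CO2 before pin transfer of 23 nL compound in DMSO. Fluorescence from dye bound to dead-cell DNA was read during 40 h treatment.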

[2] = qHTS RealTime-Glo MT Cell Viability Assay in HEK293 cells - 16 hour (AID 1224872); also: top concentration of the series differs between compounds; nearly all actives have a fitted effect of over 50% in size
Summary of the method: (§2)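 Quantitative high-throughput screen of the Tox21 10K library in HEK293: cells and RealTime-Glo reagents plated together, compound added at 5 h, luminescence monitored through 40 h at 37 C.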

[3] = qHTS RealTime-Glo MT Cell Viability Assay in HepG2 cells - 8 hour (AID 1224873); also: nearly all actives have a fitted effect of over 55% in size
Summary of the method: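 Real-time viability: cells seeded at 600 per well together with NanoLuc and cell-permeant prosubstrate, compounds added after 5 h incubation. Luminescence tracked at 0, 8, 16, 24, 32 and 40 h of exposure.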

[4] = qHTS RealTime-Glo MT Cell Viability Assay in HEK293 cells - 40 hour (AID 1224874); conditions: RealTime-Glo luminescence; max response: stronger effect = lower value; also: nearly all actives have a fitted effect of over 50% in size
Summary of the method: (§3)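 HEK293 cells mixed with RealTime-Glo reagents (NanoLuc plus cell-permeant prosubstrate) at 600 cells/well, preincubated 5 h at 37 C/5% CO2, then given 23 nL compound in DMSO. Nonlytic luminescence from viable cells was read at 0, 8, 16, 24, 32 and 40 h.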

[5] = A CellTox Green Cytotoxicity Assay to monitor cytotoxicity in HEK293 cells - 24 hour (AID 1224875); also: nearly all actives have a fitted effect of over 45% in size; also: potency is read from the fitted curve at half-maximal effect; as to activity change: series mostly up to about 77 µM
Summary of the method: as §1

[6] = A CellTox Green Cytotoxicity Assay to monitor cytotoxicity in HepG2 cells - 16 hour (AID 1224876); also: nearly all actives have a fitted effect of over 45% in size
Summary of the method: (§4)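 HepG2 cells were seeded together with the CellTox Green dye at 600 cells/well, left 5 h at 37 C/5% CO2, then given compounds in DMSO. Fluorescence from dye bound to dead-cell DNA was read repeatedly over 40 h of treatment at 37 C.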

[7] = qHTS RealTime-Glo MT Cell Viability Assay in HepG2 cells - 32 hour (AID 1224877); also: nearly all actives have a fitted effect of over 55% in size
Summary of the method: (§5)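 Compound treatment began 5 h after plating HepG2 cells (600/well) with NanoLuc luciferase and prosubstrate. Plates stayed at 37 C for 40 h; luminescence was captured at six time points, 0 h through 40 h.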

[8] = A CellTox Green Cytotoxicity Assay to monitor cytotoxicity in HepG2 cells - 24 hour (AID 1224878); also: nearly all actives have a fitted effect of over 45% in size
Summary of the method: as §4

[9] = qHTS RealTime-Glo MT Cell Viability Assay in HEK293 cells - 0 hour (AID 1224880)
Summary of the method: as §3

[10] = A CellTox Green Cytotoxicity Assay to monitor cytotoxicity in HEK293 cells - 32 hour (AID 1224881); also: nearly all actives have a fitted effect of over 40% in size; also: potency is read from the fitted curve at half-maximal effect
Summary of the method: as §1

[11] = A CellTox Green Cytotoxicity Assay to monitor cytotoxicity in HepG2 cells - 0 hour (AID 1224882); also: nearly all actives have a fitted effect of over 35% in size
Summary of the method: as §4

[12] = A CellTox Green Cytotoxicity Assay to monitor cytotoxicity in HepG2 cells - 32 hour (AID 1224883); also: nearly all actives have a fitted effect of over 50% in size
Summary of the method: as §4

[13] = A CellTox Green Cytotoxicity Assay to monitor cytotoxicity in HEK293 cells - 8 hour (AID 1224884); also: nearly all actives have a fitted effect of over 35% in size
Summary of the method: as §1

[14] = qHTS RealTime-Glo MT Cell Viability Assay in HepG2 cells - 16 hour (AID 1224885); also: nearly all actives have a fitted effect of over 50% in size
Summary of the method: as §5

[15] = qHTS RealTime-Glo MT Cell Viability Assay in HEK293 cells - 24 hour (AID 1224886)
Summary of the method: as §2

[16] = A CellTox Green Cytotoxicity Assay to monitor cytotoxicity in HEK293 cells - 16 hour (AID 1224888); also: nearly all actives have a fitted effect of over 35% in size
Summary of the method: as §1

[17] = qHTS RealTime-Glo MT Cell Viability Assay in HepG2 cells - 0 hour (AID 1224889); also: nearly all actives have a fitted effect of over 50% in size
Summary of the method: as §5

[18] = A CellTox Green Cytotoxicity Assay to monitor cytotoxicity in HepG2 cells - 8 hour (AID 1224890); also: nearly all actives have a fitted effect of over 45% in size
Summary of the method: as §4

[19] = A CellTox Green Cytotoxicity Assay to monitor cytotoxicity in HepG2 cells - 40 hour (AID 1224879); also: nearly all actives have a fitted effect of over 40% in size
Summary of the method: as §4

[20] = qHTS RealTime-Glo MT Cell Viability Assay in HEK293 cells - 8 hour (AID 1224887)
Summary of the method: as §3
% is scaled to controls: 0 for no effect and ±100 for the full control effect.

OCC(Cl)CCl (stereo unspecified)
inactive: Potency [1] | Potency [2] | outcome [3] | max response [4] -0.453% | Potency [5] | Potency [6] | Potency [7] | Potency [8] | outcome [9] | Potency [10] | outcome [11] | Potency [12] | Potency [13] | Potency [14] | Potency [15] | Potency [16] | outcome [17] | Potency [18]

CCC1(c2ccccc2)C(=O)N(COC)C(=O)N(COC)C1=O
inactive: Potency [1] | Potency [2] | outcome [3] | max response [4] 2.07% | Potency [5] | Potency [6] | Potency [7] | Potency [8] | Potency [19] | Potency [10] | outcome [11] | Potency [12] | Potency [13] | Potency [15] | Potency [20] | Potency [16] | outcome [17] | Potency [18]

NCC1(CC(=O)O)CCCCC1
inactive: Potency [1] | Potency [2] | outcome [3] | max response [4] 1.23% | Potency [5] | Potency [6] | Potency [7] | Potency [8] | outcome [9] | Potency [10] | outcome [11] | Potency [12] | Potency [13] | Potency [14] | Potency [15] | Potency [16] | Potency [18]

Clc1ccc(C(Cl)(Cl)Cl)cn1
active: Potency [1] 34.7 µM | Potency [5] 34.7 µM | Potency [10] 34.7 µM
inactive: Potency [2] | outcome [3] | max response [4] 1.5% | Potency [6] | Potency [7] | Potency [8] | Potency [19] | outcome [11] | Potency [12] | Potency [15] | Potency [20] | outcome [17] | Potency [18]

C=C(Cl)CSC(=S)N(CC)CC
inactive: Potency [1] | Potency [2] | outcome [3] | max response [4] -15% | Potency [5] | Potency [6] | Potency [7] | Potency [8] | outcome [9] | Potency [10] | outcome [11] | Potency [12] | Potency [14] | Potency [15] | Potency [20] | Potency [16] | outcome [17] | Potency [18]

CS(=O)(=O)Cl
inactive: Potency [1] | Potency [2] | outcome [3] | max response [4] -0.619% | Potency [5] | Potency [6] | Potency [7] | Potency [8] | outcome [9] | Potency [10] | outcome [11] | Potency [12] | Potency [13] | Potency [14] | Potency [15] | Potency [20] | Potency [16] | outcome [17] | Potency [18]

CCNc1nc(Cl)nc(NC(C)(C)C)n1
inactive: Potency [1] | Potency [2] | outcome [3] | max response [4] -11% | Potency [5] | Potency [6] | Potency [7] | Potency [8] | outcome [9] | Potency [10] | outcome [11] | Potency [12] | Potency [13] | Potency [14] | Potency [15] | Potency [20] | Potency [16] | outcome [17] | Potency [18]

CCOC(=O)C(SP(=S)(OC)OC)c1ccccc1 (stereo unspecified)
inactive: Potency [1] | Potency [2] | outcome [3] | max response [4] -6.34% | Potency [5] | Potency [6] | Potency [7] | Potency [8] | outcome [9] | Potency [10] | outcome [11] | Potency [12] | Potency [13] | Potency [15] | Potency [20] | Potency [16] | Potency [18]

COc1cccc([C@@]2(O)CCCC[C@@H]2CN(C)C)c1
inactive: Potency [1] | Potency [2] | outcome [3] | max response [4] 0.459% | Potency [5] | Potency [6] | Potency [7] | Potency [8] | outcome [9] | Potency [10] | outcome [11] | Potency [12] | Potency [13] | Potency [15] | Potency [20] | Potency [16] | outcome [17] | Potency [18]

NC1(c2ccccc2)CCCCC1
inactive: Potency [1] | Potency [2] | outcome [3] | max response [4] -3.55% | Potency [5] | Potency [6] | Potency [7] | Potency [8] | outcome [9] | Potency [10] | outcome [11] | Potency [12] | Potency [13] | Potency [14] | Potency [15] | Potency [20] | outcome [17] | Potency [18]

ClC(Cl)(Cl)Cl
inactive: Potency [1] | Potency [2] | outcome [3] | max response [4] 2.56% | Potency [5] | Potency [6] | Potency [7] | Potency [8] | outcome [9] | Potency [10] | outcome [11] | Potency [12] | Potency [13] | Potency [14] | Potency [15] | Potency [20] | Potency [16] | outcome [17] | Potency [18]

Cc1ccc2c(c1)C1CN(C)CCC1N2 (stereo unspecified)
inactive: cytotoxicity increase [1] -9.63% [at 15.8 µM] | activity change, negative = cytotoxicity [2] -1.2% [at 15.8 µM] | viability change, negative = cytotoxic [3] -2.24% [at 15.8 µM] | max response [4] 2.17% | activity change [5] 0.918% [at 15.8 µM, stronger effect = higher value] | cytotoxicity increase [6] 12.2% [at 15.8 µM] | activity change, negative = cytotoxic [7] -0.204% [at 15.8 µM] | cytotoxicity [8] 11.8% [at 15.8 µM] | cytotoxicity increase [19] 15.6% [at 15.8 µM] | cytotoxicity increase [10] -4.65% [at 15.8 µM] | cytotoxicity [11] -0.534% [at 15.8 µM] | cytotoxicity increase [12] 14.3% [at 15.8 µM] | activity change, negative = cytotoxic [14] -6.11% [at 15.8 µM] | activity change, negative = cytotoxicity [15] -0.194% [at 15.8 µM] | activity change [16] -0.0479% [at 15.8 µM, stronger effect = higher value] | activity change, negative = cytotoxicity [17] -0.0575% [at 15.8 µM] | cytotoxicity increase [18] 11.9% [at 15.8 µM]

CC(C)(C)C(=O)C(Cl)Cl
inactive: Potency [1] | Potency [2] | outcome [3] | max response [4] -2.49% | Potency [5] | Potency [6] | Potency [7] | Potency [8] | outcome [9] | Potency [10] | outcome [11] | Potency [12] | Potency [13] | Potency [15] | Potency [16] | outcome [17] | Potency [18]

COc1ccccc1OC
inactive: Potency [1] | Potency [2] | outcome [3] | max response [4] 0.0799% | Potency [5] | Potency [6] | Potency [7] | Potency [8] | outcome [9] | Potency [10] | outcome [11] | Potency [12] | Potency [14] | Potency [15] | outcome [17] | Potency [18]

COP(=O)(OC)O/C(C)=C/C(=O)N(C)C
inactive: Potency [1] | Potency [2] | outcome [3] | max response [4] 13.5% | Potency [5] | Potency [6] | Potency [7] | Potency [8] | outcome [9] | Potency [10] | outcome [11] | Potency [12] | Potency [13] | Potency [14] | Potency [15] | Potency [20] | Potency [16] | outcome [17] | Potency [18]
